Measurements published in the supplement of paper PMC8975748.
Counter-ions that a name gives are not always drawn.

Test system: Saccharomyces cerevisiae BY4741 SeMeCo community
Assay: z-score of subpopulation abundance vs DMSO median, subpopulation auxotrophic for HLU; higher = larger share of this subpopulation than in DMSO controls
Details: 10 µM; 24 h; SM minimal medium; subpopulation (auxotrophy): HLU
Procedure: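 Fluorescent four-plasmid SeMeCo (self-establishing metabolically cooperating S. cerevisiae BY4741 community; plasmids pH-mRuby2, pL-mWasabi, pU-eCFP, pM-TagRFP657) was grown 24 h in minimal SM medium with each Selleck FDA-approved drug at 10 µM in 384-well plates. Cells were fixed and imaged by high-content confocal microscopy. For each auxotrophic subpopulation (and the prototroph), a z-score gives the deviation from the DMSO vehicle-control population median.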

| SMILES | z-score of subpopulation abundance |
| --- | --- |
| CC(C)n1c(/C=C/C(O)CC(O)CC(=O)O)c(-c2ccc(F)cc2)c2ccccc21 (stereo not given) [Fluvastatin Sodium] | 4.2 |
| NCC[C@H](O)C(=O)N[C@@H]1C[C@H](N)[C@@H](O[C@H]2O[C@H](CN)[C@@H](O)[C@H](O)[C@H]2O)[C@H](O)[C@H]1O[C@H]1O[C@H](CO)[C@@H](O)[C@H](N)[C@H]1O [Amikacin hydrate] | -0.03 |
| CCCCCCCCCCCCCCCCCCOP(=O)([O-])OC1CC[N+](C)(C)CC1 [Perifosine (KRX-0401)] | 13.3 |
| O=C([O-])CC(O)(CC(=O)[O-])C(=O)[O-].O=C([O-])CC(O)(CC(=O)[O-])C(=O)[O-].[Bi+3].[K+].[K+].[K+].[K+].[K+] [Bismuth Subcitrate Potassium] | 3 |
| COc1ccc2cc3[n+](cc2c1OC)CCc1cc2c(cc1-3)OCO2 [Berberine chloride] | 0.27 |
| CO/N=C(\C(=O)N[C@@H]1C(=O)N2C(C(=O)O)=C(CSc3nc(C)c(CC(=O)O)s3)CS[C@H]12)c1csc(N)n1 [Cefodizime Sodium] | -1.16 |
| CCN(Cc1ccncc1)C(=O)C(CO)c1ccccc1 (stereo not given) [Tropicamide] | 0.42 |
| O=C(O)CCC(=O)Nc1ccc(S(=O)(=O)Nc2nccs2)cc1 [Succinylsulfathiazole] | -0.43 |
| O=C(O)CCC(=O)OC[C@@H](NC(=O)C(Cl)Cl)[C@H](O)c1ccc([N+](=O)[O-])cc1 [Chloramphenicol sodium succinate] | 1.48 |
| CO[C@H]1C[C@@H]2CC[C@@H](C)[C@@](O)(O2)C(=O)C(=O)N2CCCC[C@H]2C(=O)O[C@H]([C@H](C)C[C@@H]2CC[C@@H](O)[C@H](OC)C2)CC(=O)[C@H](C)/C=C(\C)[C@@H](O)[C@@H](OC)C(=O)[C@H](C)C[C@H](C)/C=C/C=C/C=C/1C [Rapamycin (Sirolimus)] | 21 |
| O=C1Nc2ccccc2C1=O [Isatin] | 0.06 |
| CC(C(=O)O)c1ccc2c(c1)[nH]c1ccc(Cl)cc12 (stereo not given) [Carprofen] | -0.81 |
| CS(=O)(=O)c1ccc([C@@H](O)[C@@H](CO)NC(=O)C(Cl)Cl)cc1 [Thiamphenicol] | -0.36 |
| COc1cc(NC(C)CCCN)c2ncccc2c1 (stereo not given) [Primaquine Diphosphate] | -0.39 |
| NC(=O)[C@@H]1CC[C@@H]2CN1C(=O)N2OS(=O)(=O)O [Avibactam sodium] | 0.1 |
| O=C(Nc1cc(Cl)cc(Cl)c1O)c1c(O)c(Cl)cc(Cl)c1Cl [Oxyclozanide] | -0.55 |
| Oc1c(I)cc(Cl)c2cccnc12 [Clioquinol] | 41 |
| CC1=CC[C@@](O)(C(C)C)CC1 [Terpinen-4-ol] | 0.05 |
| COc1ccc2[nH]c([S@@+]([O-])Cc3ncc(C)c(OC)c3C)nc2c1 [NEXIUM (esomeprazole magnesium)] | 1.46 |
| OCCN(CCO)c1nc(N2CCCCC2)c2nc(N(CCO)CCO)nc(N3CCCCC3)c2n1 [Dipyridamole] | -3.69 |

| SMILES | z-score of subpopulation abundance |
| --- | --- |
| CCN(CC)CCOC(=O)c1ccc(N)cc1Cl [Chloroprocaine HCl] | 0.39 |
| C=CC1=C(C(=O)O)N2C(=O)[C@@H](NC(=O)/C(=N\OCC(=O)O)c3csc(N)n3)[C@H]2SC1 [Cefixime] | -0.72 |
| N=C(N)NC(=O)c1nc(Cl)c(N)nc1N [Amiloride HCl dihydrate] | -1.34 |
| CCC(=O)Oc1ccc2c(c1)CCC1C2CCC2(C)C(OC(=O)CC)CCC12 (stereo not drawn) [Estradiol dipropionate(17-Beta-Estradiol-3,17-Dipropionate)] | -0.61 |
| Cc1[nH]c(=O)c(C#N)cc1-c1ccncc1 [Milrinone] | -0.86 |
| CC/C(=C(\c1ccccc1)c1ccc(OCCN(C)C)cc1)c1ccccc1 [Tamoxifen Citrate] | 0.36 |
| CCC1=C(C)CN(C(=O)NCCc2ccc(S(=O)(=O)NC(=O)N[C@H]3CC[C@H](C)CC3)cc2)C1=O [Glimepiride] | 0.26 |
| C=CCc1ccc(O)c(-c2ccc(O)c(CC=C)c2)c1 [Honokiol] | -1.04 |
| CC1(C)S[C@@H]2[C@H](NC(=O)[C@H](N)c3ccccc3)C(=O)N2[C@H]1C(=O)O [Ampicillin sodium] | -0.42 |
| CO[C@@H]1[C@H](OC(=O)/C=C/C=C/C=C/C=C/C(=O)O)CC[C@]2(CO2)[C@H]1[C@@]1(C)O[C@@H]1CC=C(C)C [Fumagillin] | 2.31 |
| COc1ccc2c3c1O[C@H]1C[C@@H](O)C=C[C@@]31CCN(C)C2 [Galanthamine] | 1.67 |
| NC(=O)c1cnccn1 [Pyrazinamide] | -0.7 |
| Cc1c(C(N)=O)cc([N+](=O)[O-])cc1[N+](=O)[O-] [Dinitolmide] | -0.18 |
| OB1OCc2cc(F)ccc21 [Tavaborole (AN-2690)] | 23.2 |
| CC[C@H](C)C(=O)O[C@H]1CCC=C2C=C[C@H](C)[C@H](CC[C@@H]3C[C@@H](O)CC(=O)O3)[C@H]21 [Mevastatin] | 0.15 |
| O=C(Nc1c(Cl)cncc1Cl)c1ccc(OC(F)F)c(OCC2CC2)c1 [Roflumilast] | -0.37 |
| CC(C(=O)O)c1ccc(C(=O)c2cccs2)cc1 (stereo not given) [Suprofen] | 0.03 |
| CC[C@@H](CO)NCCN[C@@H](CC)CO [Ethambutol 2HCl] | 0.56 |
| CN(C)CCC=C1c2ccccc2C=Cc2ccccc21 [Cyclobenzaprine HCl] | -0.46 |
| O=C1CN(/N=C/c2ccc(-c3ccc([N+](=O)[O-])cc3)o2)C(=O)N1 [Dantrolene sodium] | -0.91 |
